Experiment [1] addresses Death-associated protein kinase 1 (Homo sapiens) (UniProt P53355). The settings on record: at 1 µM.
The target in experiment [2] is T1, Serine/threonine-protein kinase DCLK2 (Homo sapiens) (UniProt Q8N568).
T1 sequence (whole entry): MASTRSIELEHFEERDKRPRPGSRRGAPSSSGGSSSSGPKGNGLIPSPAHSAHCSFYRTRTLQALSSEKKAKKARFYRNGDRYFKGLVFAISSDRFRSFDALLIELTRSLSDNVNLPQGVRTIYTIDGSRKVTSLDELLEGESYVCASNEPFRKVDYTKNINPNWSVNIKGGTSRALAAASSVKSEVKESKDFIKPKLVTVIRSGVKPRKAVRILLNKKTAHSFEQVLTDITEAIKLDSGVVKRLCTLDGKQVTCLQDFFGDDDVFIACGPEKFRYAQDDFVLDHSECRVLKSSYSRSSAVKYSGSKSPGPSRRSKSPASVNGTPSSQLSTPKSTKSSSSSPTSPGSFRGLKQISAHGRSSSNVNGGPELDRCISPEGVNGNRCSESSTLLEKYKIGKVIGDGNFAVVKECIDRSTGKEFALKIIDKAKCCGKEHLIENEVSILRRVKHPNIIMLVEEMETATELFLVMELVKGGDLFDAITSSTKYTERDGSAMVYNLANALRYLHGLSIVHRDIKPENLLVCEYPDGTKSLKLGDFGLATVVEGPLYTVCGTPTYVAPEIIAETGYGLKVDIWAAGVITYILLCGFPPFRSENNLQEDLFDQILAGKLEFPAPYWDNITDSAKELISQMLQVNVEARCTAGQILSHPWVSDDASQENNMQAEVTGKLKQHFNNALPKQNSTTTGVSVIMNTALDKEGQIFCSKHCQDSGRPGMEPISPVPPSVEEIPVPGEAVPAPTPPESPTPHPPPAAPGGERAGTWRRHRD
The settings on record: at 0.1 µM.

Experiment [3] concerns the target T1, Serine/threonine-protein kinase DCLK2 (Homo sapiens). The settings on record: at 1 µM.
For experiment [4], the target named is MAP kinase-activated protein kinase 2 (Homo sapiens) (UniProt P49137). The settings on record: at 0.1 µM.
For experiment [5] the target is unchanged. The settings on record: at 1 µM.
Experiment [6] has as its target MAP kinase-activated protein kinase 3 (Homo sapiens) (UniProt Q16644). The settings on record: at 0.1 µM.
For experiment [7] the target is unchanged. The settings on record: at 1 µM.
In experiment [8] the target is Serine/threonine-protein kinase MARK1 (Homo sapiens) (UniProt Q9P0L2). The settings on record: at 0.1 µM.
The target is the same in experiment [9]. The settings on record: at 1 µM.
In experiment [10] the target is MAP/microtubule affinity-regulating kinase 3 (Homo sapiens) (UniProt P27448). The settings on record: at 0.1 µM.
Experiment [11] has the same target. The settings on record: at 1 µM.
Experiment [12] has as its target T2, MAP/microtubule affinity-regulating kinase 4 (Homo sapiens) (UniProt Q96L34).
T2 sequence (whole entry): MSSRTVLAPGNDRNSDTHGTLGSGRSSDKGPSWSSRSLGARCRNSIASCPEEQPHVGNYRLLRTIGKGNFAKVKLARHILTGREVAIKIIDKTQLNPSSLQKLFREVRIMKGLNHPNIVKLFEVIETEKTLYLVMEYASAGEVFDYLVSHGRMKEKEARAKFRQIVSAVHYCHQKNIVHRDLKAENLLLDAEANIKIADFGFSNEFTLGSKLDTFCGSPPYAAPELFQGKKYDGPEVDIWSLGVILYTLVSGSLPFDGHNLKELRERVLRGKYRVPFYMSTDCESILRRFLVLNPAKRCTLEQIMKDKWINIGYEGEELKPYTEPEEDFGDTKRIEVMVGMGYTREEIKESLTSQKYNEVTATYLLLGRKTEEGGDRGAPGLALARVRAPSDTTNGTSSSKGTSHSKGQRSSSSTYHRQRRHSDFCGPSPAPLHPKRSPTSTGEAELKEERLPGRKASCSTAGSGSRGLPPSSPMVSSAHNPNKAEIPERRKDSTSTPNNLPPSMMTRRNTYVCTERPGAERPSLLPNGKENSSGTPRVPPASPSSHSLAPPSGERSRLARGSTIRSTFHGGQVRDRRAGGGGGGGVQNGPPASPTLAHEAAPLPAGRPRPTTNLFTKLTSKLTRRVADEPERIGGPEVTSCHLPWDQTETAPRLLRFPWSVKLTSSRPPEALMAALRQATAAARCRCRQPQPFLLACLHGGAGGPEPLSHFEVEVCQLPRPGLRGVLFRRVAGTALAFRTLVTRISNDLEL
The settings on record: at 0.1 µM.

The target of experiment [13] is T2, MAP/microtubule affinity-regulating kinase 4 (Homo sapiens). The settings on record: at 1 µM.
Experiment [14] deals with Maternal embryonic leucine zipper kinase (Homo sapiens) (UniProt Q14680). The settings on record: at 0.1 µM.
Experiment [15] has the same target. The settings on record: at 1 µM.
Experiment [16] deals with MAP kinase-interacting serine/threonine-protein kinase 1 (Homo sapiens) (UniProt Q9BUB5). The settings on record: at 0.1 µM.
The target is the same in experiment [17]. The settings on record: at 1 µM.
For experiment [18], the target named is MAP kinase-interacting serine/threonine-protein kinase 2 (Homo sapiens) (UniProt Q9HBH9). The settings on record: at 0.1 µM.
Experiment [19] has the same target. The settings on record: at 1 µM.
In experiment [20] the target is Serine/threonine-protein kinase MARK2 (Homo sapiens) (UniProt Q7KZI7). The settings on record: at 0.1 µM.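 Note: mean percent inhibition of PAR-1Balpha kinase activity, reported from the GSK PKIS screen.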

Seven compounds from ChEMBL document CHEMBL1961873, “Compounds: GSK PKIS; Assays: Nanosyn kinase panel” (2012) can be followed below.

Values joined by “and” are separate entries in the source; they are usually repeats but may differ in a detail not shown here. Equal values may be shown once.

Chain of Serine/threonine-protein kinase MARK2 (Homo sapiens) (Q7KZI7 whole entry): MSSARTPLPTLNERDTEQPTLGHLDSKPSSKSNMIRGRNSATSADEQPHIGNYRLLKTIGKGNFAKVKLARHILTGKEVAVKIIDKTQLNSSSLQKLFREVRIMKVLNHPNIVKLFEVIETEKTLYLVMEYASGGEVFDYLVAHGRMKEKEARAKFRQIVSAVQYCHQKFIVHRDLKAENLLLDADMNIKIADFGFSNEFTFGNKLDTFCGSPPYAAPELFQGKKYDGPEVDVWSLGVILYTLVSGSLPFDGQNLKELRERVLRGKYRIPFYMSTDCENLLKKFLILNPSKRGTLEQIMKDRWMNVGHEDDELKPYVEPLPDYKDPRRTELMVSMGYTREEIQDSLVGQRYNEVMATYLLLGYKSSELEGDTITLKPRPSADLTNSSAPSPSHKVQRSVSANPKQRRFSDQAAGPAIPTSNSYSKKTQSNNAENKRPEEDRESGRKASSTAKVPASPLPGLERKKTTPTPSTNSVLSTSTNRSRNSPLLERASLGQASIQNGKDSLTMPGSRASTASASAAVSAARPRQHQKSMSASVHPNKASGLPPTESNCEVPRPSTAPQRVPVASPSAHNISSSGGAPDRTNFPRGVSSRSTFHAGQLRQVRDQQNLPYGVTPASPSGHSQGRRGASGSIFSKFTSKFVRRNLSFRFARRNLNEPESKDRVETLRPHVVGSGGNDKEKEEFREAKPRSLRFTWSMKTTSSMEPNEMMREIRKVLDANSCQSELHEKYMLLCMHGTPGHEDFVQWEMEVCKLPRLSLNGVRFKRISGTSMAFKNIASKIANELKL
Chain of Maternal embryonic leucine zipper kinase (Homo sapiens) (Q14680 whole entry, looked up): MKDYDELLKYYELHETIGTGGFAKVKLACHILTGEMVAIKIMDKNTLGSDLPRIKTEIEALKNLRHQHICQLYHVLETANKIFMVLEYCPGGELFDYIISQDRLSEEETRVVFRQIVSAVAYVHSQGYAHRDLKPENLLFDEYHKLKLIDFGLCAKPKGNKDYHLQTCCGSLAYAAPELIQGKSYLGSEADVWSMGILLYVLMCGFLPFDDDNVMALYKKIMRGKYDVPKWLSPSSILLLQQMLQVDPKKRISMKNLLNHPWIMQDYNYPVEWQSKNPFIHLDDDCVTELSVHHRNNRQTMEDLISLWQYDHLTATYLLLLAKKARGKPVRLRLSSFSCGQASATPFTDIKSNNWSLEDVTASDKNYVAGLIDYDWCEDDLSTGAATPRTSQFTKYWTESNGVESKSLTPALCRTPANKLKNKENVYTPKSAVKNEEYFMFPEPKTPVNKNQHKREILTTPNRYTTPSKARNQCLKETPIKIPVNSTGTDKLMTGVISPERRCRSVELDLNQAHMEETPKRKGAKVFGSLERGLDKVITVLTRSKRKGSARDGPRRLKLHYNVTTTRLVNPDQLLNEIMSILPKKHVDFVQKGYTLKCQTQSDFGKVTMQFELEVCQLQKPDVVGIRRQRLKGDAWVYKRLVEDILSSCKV
Chain of Death-associated protein kinase 1 (Homo sapiens) (P53355 whole entry, looked up): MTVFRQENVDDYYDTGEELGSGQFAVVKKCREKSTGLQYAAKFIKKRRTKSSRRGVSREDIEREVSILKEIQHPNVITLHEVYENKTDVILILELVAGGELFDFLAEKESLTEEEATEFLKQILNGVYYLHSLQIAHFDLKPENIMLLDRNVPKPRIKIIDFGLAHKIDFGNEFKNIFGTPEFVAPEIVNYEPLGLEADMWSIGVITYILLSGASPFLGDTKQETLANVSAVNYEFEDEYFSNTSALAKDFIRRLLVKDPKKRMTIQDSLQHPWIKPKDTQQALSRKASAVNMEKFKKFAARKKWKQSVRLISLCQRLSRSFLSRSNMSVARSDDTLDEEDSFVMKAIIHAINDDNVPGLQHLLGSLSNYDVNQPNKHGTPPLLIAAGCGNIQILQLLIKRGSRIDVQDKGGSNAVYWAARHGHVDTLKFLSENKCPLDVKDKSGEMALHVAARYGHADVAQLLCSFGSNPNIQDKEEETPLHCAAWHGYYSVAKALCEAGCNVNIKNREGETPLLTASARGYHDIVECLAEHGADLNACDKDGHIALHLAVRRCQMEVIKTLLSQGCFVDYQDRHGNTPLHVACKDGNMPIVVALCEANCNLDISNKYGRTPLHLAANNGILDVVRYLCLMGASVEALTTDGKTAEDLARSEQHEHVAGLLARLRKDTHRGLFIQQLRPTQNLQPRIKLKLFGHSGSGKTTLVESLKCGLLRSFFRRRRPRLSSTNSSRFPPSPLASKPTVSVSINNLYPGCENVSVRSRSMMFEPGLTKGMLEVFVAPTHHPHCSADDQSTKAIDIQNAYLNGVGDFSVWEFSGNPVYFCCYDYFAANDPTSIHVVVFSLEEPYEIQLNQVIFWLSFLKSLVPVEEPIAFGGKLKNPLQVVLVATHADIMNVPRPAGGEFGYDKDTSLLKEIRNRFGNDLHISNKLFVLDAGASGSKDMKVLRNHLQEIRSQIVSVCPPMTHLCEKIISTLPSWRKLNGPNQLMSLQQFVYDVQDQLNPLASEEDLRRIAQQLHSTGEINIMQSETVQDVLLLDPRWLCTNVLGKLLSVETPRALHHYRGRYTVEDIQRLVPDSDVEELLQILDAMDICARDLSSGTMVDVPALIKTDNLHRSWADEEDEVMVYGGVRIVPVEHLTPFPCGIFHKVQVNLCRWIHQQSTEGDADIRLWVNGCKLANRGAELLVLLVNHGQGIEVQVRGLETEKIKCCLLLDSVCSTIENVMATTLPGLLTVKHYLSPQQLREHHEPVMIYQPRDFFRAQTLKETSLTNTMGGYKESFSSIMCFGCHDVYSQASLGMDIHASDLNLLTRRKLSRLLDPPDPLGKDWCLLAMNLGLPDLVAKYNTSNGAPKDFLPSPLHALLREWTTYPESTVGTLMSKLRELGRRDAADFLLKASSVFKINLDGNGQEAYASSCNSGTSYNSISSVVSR
Chain of MAP/microtubule affinity-regulating kinase 3 (Homo sapiens) (P27448 whole entry, looked up): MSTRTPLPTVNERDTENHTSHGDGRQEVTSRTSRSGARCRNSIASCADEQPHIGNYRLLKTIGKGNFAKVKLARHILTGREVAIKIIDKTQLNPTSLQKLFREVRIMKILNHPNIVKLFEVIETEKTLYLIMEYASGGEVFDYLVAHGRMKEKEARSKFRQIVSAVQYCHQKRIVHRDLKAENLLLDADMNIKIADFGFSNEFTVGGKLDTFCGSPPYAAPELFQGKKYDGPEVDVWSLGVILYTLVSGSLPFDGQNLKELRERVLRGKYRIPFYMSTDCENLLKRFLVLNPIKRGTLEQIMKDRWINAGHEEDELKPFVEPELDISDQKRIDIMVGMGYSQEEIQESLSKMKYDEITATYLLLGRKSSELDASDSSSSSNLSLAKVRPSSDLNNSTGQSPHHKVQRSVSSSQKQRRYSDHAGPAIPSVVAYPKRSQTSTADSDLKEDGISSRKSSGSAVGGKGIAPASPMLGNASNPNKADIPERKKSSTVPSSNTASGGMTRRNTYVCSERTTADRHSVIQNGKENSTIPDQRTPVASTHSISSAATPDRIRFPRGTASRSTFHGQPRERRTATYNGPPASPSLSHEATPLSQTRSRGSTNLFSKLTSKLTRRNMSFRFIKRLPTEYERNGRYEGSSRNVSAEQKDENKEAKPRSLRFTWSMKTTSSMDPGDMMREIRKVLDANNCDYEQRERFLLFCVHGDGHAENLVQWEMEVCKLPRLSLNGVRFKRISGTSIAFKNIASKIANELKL
Chain of Serine/threonine-protein kinase MARK1 (Homo sapiens) (Q9P0L2 whole entry, looked up): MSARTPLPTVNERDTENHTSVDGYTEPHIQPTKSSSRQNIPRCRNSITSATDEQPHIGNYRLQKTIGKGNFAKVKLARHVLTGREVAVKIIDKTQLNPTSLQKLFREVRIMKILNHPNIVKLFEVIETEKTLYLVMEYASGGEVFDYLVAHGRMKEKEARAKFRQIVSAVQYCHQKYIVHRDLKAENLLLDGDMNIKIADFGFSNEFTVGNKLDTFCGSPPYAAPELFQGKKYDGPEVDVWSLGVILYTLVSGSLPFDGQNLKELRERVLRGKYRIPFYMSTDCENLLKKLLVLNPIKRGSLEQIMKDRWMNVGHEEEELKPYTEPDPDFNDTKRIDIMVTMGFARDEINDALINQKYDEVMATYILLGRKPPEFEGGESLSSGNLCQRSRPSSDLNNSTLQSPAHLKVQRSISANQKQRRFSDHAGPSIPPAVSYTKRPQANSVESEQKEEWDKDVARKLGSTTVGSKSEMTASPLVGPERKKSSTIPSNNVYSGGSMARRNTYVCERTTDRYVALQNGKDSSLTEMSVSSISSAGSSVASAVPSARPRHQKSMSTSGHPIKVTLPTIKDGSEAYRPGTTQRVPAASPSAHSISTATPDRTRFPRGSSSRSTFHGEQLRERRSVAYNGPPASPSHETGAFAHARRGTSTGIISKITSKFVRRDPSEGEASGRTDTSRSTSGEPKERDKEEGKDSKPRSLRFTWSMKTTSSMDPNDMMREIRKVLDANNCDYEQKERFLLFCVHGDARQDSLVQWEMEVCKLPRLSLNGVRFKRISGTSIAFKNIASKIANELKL
Chain of MAP kinase-interacting serine/threonine-protein kinase 1 (Homo sapiens) (Q9BUB5 whole entry, looked up): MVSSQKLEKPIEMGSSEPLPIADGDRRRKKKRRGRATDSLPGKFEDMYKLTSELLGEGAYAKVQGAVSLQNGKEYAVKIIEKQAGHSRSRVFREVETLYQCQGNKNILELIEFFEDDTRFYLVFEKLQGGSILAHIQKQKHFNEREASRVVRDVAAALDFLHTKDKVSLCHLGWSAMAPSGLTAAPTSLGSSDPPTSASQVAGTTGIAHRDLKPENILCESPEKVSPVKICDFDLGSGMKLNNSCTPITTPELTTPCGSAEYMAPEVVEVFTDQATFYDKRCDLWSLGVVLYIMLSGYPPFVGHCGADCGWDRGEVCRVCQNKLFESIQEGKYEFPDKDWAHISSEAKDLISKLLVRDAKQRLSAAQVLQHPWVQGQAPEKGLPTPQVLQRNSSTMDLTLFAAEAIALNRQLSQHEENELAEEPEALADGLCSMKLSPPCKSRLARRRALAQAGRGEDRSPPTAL

Take `CCN1CCC(C(=O)Nc2n[nH]c3nnc(-c4cccc(F)c4F)cc23)CC1`: the inhibition in experiment [1] was -1.64%; in experiment [2], -0.76%; in experiment [3], -0.98%; in experiment [4], -0.95%; in experiment [5], -0.88%; in experiment [6] it was -0.17%. Also, the inhibition in [7] was -1.03%; in [8], 0.92%; in experiment [9] it was 2.69%; in [10] it was -0.37%; in experiment [11], 1.76%; in experiment [12] it was 0.44%. Further, the inhibition in experiment [13] is 2.52%; in [14], -1.02%; in experiment [15], -1.79%; in experiment [16] it was 1.56%; in experiment [17] it was 3.13%; in [18], 0.51%. In addition, the values for the inhibition in experiment [19] and in experiment [20] were 1.47% and -2.48%, respectively.
Regarding `COc1cc(Nc2ncc(-c3ccccc3)o2)cc(OC)c1`, the inhibition is -0.73% in [1]; 1.65% in [2]; 1.7% in experiment [3]; 2.4% in experiment [4]; 1.2% in experiment [5]; 3.76% in experiment [6]. Besides, the inhibition was found to be 3.61% in experiment [7]; 1.26% in [8]; 4.72% in experiment [9]; 3.35% in [10]; 2.48% in experiment [11]; 1.86% in [12]. The inhibition in [13] came out at 3.56%; in experiment [14], 4.58%; in [15], 5.97%; in experiment [16], 3.84%; in [17], 10.8%; in experiment [18], 1.3%. The figures for the inhibition in [19] and in [20] were 12.4% and -1.15%, respectively.
Regarding `NS(=O)(=O)c1ccc(N/N=C2\C(=O)Nc3cccc(CCc4ccncc4)c32)cc1`, the inhibition is -1.65% in experiment [1]; -0.47% in [2]; -0.08% in experiment [3]; -0.02% in experiment [4]; -0.84% in experiment [5]; 0.82% in experiment [6]. Besides, the inhibition is 0.37% in experiment [7]; 2.29% in [8]; 5.9% in experiment [9]; 1.2% in experiment [10]; 3.11% in experiment [11]; 2.47% in experiment [12]. Besides, the inhibition came to 4.28% in experiment [13]; 4.76% in experiment [14]; 34.7% in experiment [15]; 1.05% in [16]; 0.27% in [17]; 0.14% in experiment [18]. Further, the values for the inhibition in [19] and in experiment [20] were 1.83% and 0.98%, respectively.
With `N#Cc1cccc(Nc2ncc(-c3ccccc3)o2)c1`, the inhibition is 2.82% in [1]; -0.77% in experiment [2]; 0.28% in experiment [3]; 0.9% in experiment [4]; 1.11% in experiment [5]; -0.02% in [6]. For the same compound, the inhibition is 2.79% in experiment [7]; 1.98% in [8]; 5.43% in experiment [9]; -0.93% in experiment [10]; 7.34% in [11]; -0.09% in experiment [12]. Besides, the inhibition in experiment [13] is 1.81%; in experiment [14] it was -0.12%; in experiment [15], 2.2%; in experiment [16] it was 2.67%; in [17] it was 10.1%; in experiment [18], 2.19%. Besides, the results for the inhibition in [19] and in experiment [20] were 8.7% and -0.17%, respectively.
Turning to `Nc1ncnc2occ(-c3ccc(NC(=O)Nc4cc(C(F)(F)F)ccc4F)cc3)c12`, the inhibition was 4.75% and 1.06% in [1]; 3.65% and -1.65% in experiment [2]; -4.63% in experiment [3]; 1.16% and -1.74% in experiment [4]; 1.1% and -1.65% in [5]; 3.46% and -1.38% in experiment [6]. In addition, the inhibition in experiment [7] was 13.9% and 7.55%; in experiment [8], 1.91% and -0.63%; in experiment [9], 3.01% and -0.26%; in experiment [10], 1.57% and -1.4%; in experiment [11], 2.97% and -0.26%; in experiment [12], 0.43% and 1.7%. Besides, the inhibition was 2.95% and 1.13% in [13]; -6.51% and -4.36% in experiment [14]; 6.91% and 2.48% in experiment [16]; 30% and 16.5% in [17]; 7.71% and 2.55% in experiment [18]; 40.3% and 28.8% in experiment [19]. For the same compound, in experiment [20], the inhibition is -0.86% and -0.02%.
As to `CC1(C)CC(n2cnc(-c3ccc(F)cc3)c2-c2ccnc(N)n2)CC(C)(C)N1`, the inhibition in experiment [1] was -7.03%; in experiment [2], 2.01%; in experiment [3], -7.74%; in experiment [4], -2.49%; in experiment [5] it was -2.73%; in experiment [6] it was 21.4%. Moreover, the inhibition is 26.4% in experiment [7]; 1.88% in [8]; 0.57% in [9]; 1.34% in experiment [10]; 1.48% in experiment [11]; 1.1% in experiment [12]. Besides, the inhibition in [13] came to 1.23%; in [14], 2.12%; in experiment [15], 3.51%; in [16], 1.11%; in experiment [17] it was 2.81%; in experiment [18], 0.35%. Moreover, the figures for the inhibition in experiment [19] and in [20] were 0.79% and 0.16%, respectively.
Consider `COC(=O)Nc1nc2ccc(Oc3ccc(NC(=O)Nc4cc(C(F)(F)F)ccc4F)cc3)cc2s1`, for which the inhibition in experiment [1] was -1.22%; in experiment [2] it was -1.5%; in experiment [3], -7.94%; in [4], 0.26%; in experiment [5], -0.42%; in experiment [6], 7.74%. Further, the inhibition was 20.3% in experiment [7]; 0.76% in [8]; 0.29% in experiment [9]; 0.41% in experiment [10]; -0.18% in experiment [11]; -0.51% in experiment [12]. The inhibition in experiment [13] is 0.37%; in experiment [14], 1.63%; in [15] it was 3.51%; in experiment [16] it was 4.79%; in experiment [17] it was 15.7%; in experiment [18] it was 2.41%. The inhibition in [19] was 7.88%; in experiment [20] it was -8.34%.
